The panel holds about 83,000 compounds, 20% with a hit somewhere; the sample as a whole holds those more often.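 Method: cells in 96-well plates; compound added at one concentration; 48 h incubation; percent growth measured; values under 10 scored active.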 Unmarked numbers belong to inactive results. Active and inactive are the calls of the source.
tested on: MDA-MB-231 breast; assay: NCI-60 one-dose screen, 48 h (100 = growth as untreated, 0 = no growth, -100 = all killed); details: 10 µM unless noted

Row | Structure (SMILES) | growth
1 | COc1ccc2nc(-c3ccc(Cl)cc3)cc(-c3nnc(SCC(=O)Nc4ccc(/C(C)=N\O)cc4)o3)c2c1 | 39.7%
2 | C/C(=C\c1cnc(C)s1)[C@@H]1C[C@@H]2O[C@@H]2CCC[C@H](C)[C@H](O)[C@@H](C)C(=O)C(C)(C)[C@@H](O)CC(=O)O1 | 41.3%
3 | O=C(/C(=C\c1c(-c2ccccc2)[nH]c2ccccc12)S(=O)(=O)c1ccccc1)c1ccccc1 | 49.8%
4 | O=c1[nH]c(-c2cccc(F)c2)cc2cc(F)ccc12 | 49.8%
5 | O=C1CS/C(=N/c2nnc(-c3ccc(O)cc3)s2)N1 | 109%
6 | C[C@H](Oc1cc(-c2cnn(C3CCNCC3)c2)cnc1N)c1c(Cl)ccc(F)c1Cl | 52.2%
7 | COCCOCCOCc1n(Cc2ccc3ccccc3n2)c2ccccc2[n+]1Cc1ccc2ccccc2n1 | 17.9%
8 | CCOC(=O)c1cnn(-c2nc(-c3ccc(F)cc3)c(C#N)c(N3CCOCC3)n2)c1N | 107%
9 | CC(=O)c1c(OCC#N)ccc2c(C)cc(=O)oc12 | 104%
10 | CN(CCC#N)C(=O)Nc1ccccc1 | 116%
11 | C#Cc1ccccc1NC(=O)c1sc2nc3c(cc2c1N)CCCCC3 | 93.5%
12 | COCCOC(=O)COc1ccc(OC)cc1 | 98.1%
13 | C#C[C@@]1(O)[C@@H](CO)O[C@@H](n2cnc3c(-c4ccccc4)ncnc32)[C@@H]1O | 126%
14 | COc1cc(NCC(=O)Nc2cc(Nc3ccc(C)cc3)ncn2)c(Cl)c(OC)c1Cl | 64.2%
15 | COc1ccc2oc(=O)cc(-c3c(C#N)c(N)n4nc(N)c(C#N)c4c3C#N)c2c1 | 104%
16 | O=C1NC(SCc2ccc(F)cc2)=N/C1=C/c1cccc(OCc2ccc(Cl)cc2)c1 | 18.3%
17 | COc1ccc(Nc2nc(SCC(C)C)nc(-c3ccc(F)cc3)c2C#N)cc1 | 89.3%
18 | COC(=O)/C=C1\SC(=Nc2ccc(F)cc2)N(CCc2c[nH]c3ccccc23)C1=O | 96.9%
19 | Nc1c(C(=O)Nc2ccccc2)sc2nc3c(cc12)CN(C(=O)OCc1ccccc1)CC3 | 68.4%

Row | Structure (SMILES) | growth
20 | COc1ccc(C2=NN(c3ccc(S(N)(=O)=O)cc3)C(c3ccc(Cl)cc3)C2)c(O)c1 (centres undefined) | 76.5%
21 | COc1ccc(C(C)c2cc(OC)c(OC)c(OC)c2)cc1 (centres undefined) | 30.5%
22 | COc1ccc(-n2nc(C(=O)NCC(=O)O)nc2-c2ccccc2)cc1 | 108%
23 | CCOC(=O)C1=C(C)n2nc(CC#N)c(C#N)c2NC1c1ccc(Cl)cc1 (centres undefined) | 88.8%
24 | Nc1c(C(=O)Nc2ccccn2)sc2nc3c(cc12)CCCC3 | 66.5%
25 | CCN1CCC[C@H]1c1cc(O)c2c(c1OC)C[C@H]1C[C@H]3[C@H](N)C(=O)C(C(N)=O)=C(O)[C@@]3(O)C(=O)C1=C2O | -6.79% (active)
26 | Cc1cc(O)cc(O)c1N=NC1=NCCS1 | 97.1%
27 | COC(=O)c1cncc(C(=O)Nc2ccc(-n3cnc4ccccc43)cc2)c1 | 94%
28 | CNc1cccc2c1C(=O)c1cccc(N)c1C2=O | 85.9%
29 | O=S(=O)(Nc1nccs1)c1ccc(Nc2nc(-c3ccncc3)cs2)cc1 | 105%
30 | CN1C(=O)c2cc(Cl)nc3c(NC(=O)c4cccc(Cl)c4)c(Cl)c(NC(=O)c4cccc(Cl)c4)c1c23 | -40.2% (active)
31 | O=C(O)COc1ccc2c(=O)c3sc4c(=O)c5ccccc5c(=O)c4c3c(=O)c2c1 | 45.2%
32 | O=C(Nc1nc(-c2ccccc2)cs1)c1cc(-c2ccc(Br)cc2)nc2ccccc12 | 57.8%
33 | Cc1cc(Nc2nc(SCc3ccc(C(=O)Nc4ccc(F)cc4N)cc3)nn3cccc23)n[nH]1 | 22.8%
34 | O=C1NCc2ccc3c(-c4cccc(Cl)c4)c[nH]c3c21 | 47.6%
35 | O=C(CN1N=C(c2ccc(F)cc2)CCC1=O)Nc1nccs1 | 109%
36 | O=C1Nc2ccc(Cl)cc2/C1=N/c1nc(-c2ccc(F)cc2)cs1 | 31.3%
37 | OCCNc1nc(NCCO)nc(Nc2ccc(C3=NN(c4cc(Cl)cc(Cl)c4)C(c4ccc(Cl)cc4)C3)cc2)n1 (centres undefined) | 7.31% (active)

tested on: RXF 393 renal; assay: as above; details: 10 µM unless noted

Row | Structure (SMILES) | growth
38 | COc1ccc2nc(-c3ccc(Cl)cc3)cc(-c3nnc(SCC(=O)Nc4ccc(/C(C)=N\O)cc4)o3)c2c1 | 39.7%
39 | C/C(=C\c1cnc(C)s1)[C@@H]1C[C@@H]2O[C@@H]2CCC[C@H](C)[C@H](O)[C@@H](C)C(=O)C(C)(C)[C@@H](O)CC(=O)O1 | 18.1%
40 | O=C(/C(=C\c1c(-c2ccccc2)[nH]c2ccccc12)S(=O)(=O)c1ccccc1)c1ccccc1 | 46.7%
41 | O=c1[nH]c(-c2cccc(F)c2)cc2cc(F)ccc12 | 9.93% (active)
42 | O=C1CS/C(=N/c2nnc(-c3ccc(O)cc3)s2)N1 | 125%
43 | C[C@H](Oc1cc(-c2cnn(C3CCNCC3)c2)cnc1N)c1c(Cl)ccc(F)c1Cl | 31.6%
44 | COCCOCCOCc1n(Cc2ccc3ccccc3n2)c2ccccc2[n+]1Cc1ccc2ccccc2n1 | 66.9%
45 | CCOC(=O)c1cnn(-c2nc(-c3ccc(F)cc3)c(C#N)c(N3CCOCC3)n2)c1N | 122%
46 | CC(=O)c1c(OCC#N)ccc2c(C)cc(=O)oc12 | 106%
47 | CN(CCC#N)C(=O)Nc1ccccc1 | 114%
48 | C#Cc1ccccc1NC(=O)c1sc2nc3c(cc2c1N)CCCCC3 | 113%
49 | COCCOC(=O)COc1ccc(OC)cc1 | 104%
50 | C#C[C@@]1(O)[C@@H](CO)O[C@@H](n2cnc3c(-c4ccccc4)ncnc32)[C@@H]1O | 122%
51 | COc1cc(NCC(=O)Nc2cc(Nc3ccc(C)cc3)ncn2)c(Cl)c(OC)c1Cl | 118%
52 | COc1ccc2oc(=O)cc(-c3c(C#N)c(N)n4nc(N)c(C#N)c4c3C#N)c2c1 | 100%
53 | O=C1NC(SCc2ccc(F)cc2)=N/C1=C/c1cccc(OCc2ccc(Cl)cc2)c1 | 55%
54 | COc1ccc(Nc2nc(SCC(C)C)nc(-c3ccc(F)cc3)c2C#N)cc1 | 74%
55 | COC(=O)/C=C1\SC(=Nc2ccc(F)cc2)N(CCc2c[nH]c3ccccc23)C1=O | 110%
56 | Nc1c(C(=O)Nc2ccccc2)sc2nc3c(cc12)CN(C(=O)OCc1ccccc1)CC3 | 68.2%

Row | Structure (SMILES) | growth
57 | COc1ccc(C2=NN(c3ccc(S(N)(=O)=O)cc3)C(c3ccc(Cl)cc3)C2)c(O)c1 (centres undefined) | 45.1%
58 | COc1ccc(C(C)c2cc(OC)c(OC)c(OC)c2)cc1 (centres undefined) | 24.7%
59 | COc1ccc(-n2nc(C(=O)NCC(=O)O)nc2-c2ccccc2)cc1 | 120%
60 | CCOC(=O)C1=C(C)n2nc(CC#N)c(C#N)c2NC1c1ccc(Cl)cc1 (centres undefined) | 100%
61 | Nc1c(C(=O)Nc2ccccn2)sc2nc3c(cc12)CCCC3 | 84.7%
62 | CCN1CCC[C@H]1c1cc(O)c2c(c1OC)C[C@H]1C[C@H]3[C@H](N)C(=O)C(C(N)=O)=C(O)[C@@]3(O)C(=O)C1=C2O | -40.4% (active)
63 | Cc1cc(O)cc(O)c1N=NC1=NCCS1 | 123%
64 | COC(=O)c1cncc(C(=O)Nc2ccc(-n3cnc4ccccc43)cc2)c1 | 100%
65 | CNc1cccc2c1C(=O)c1cccc(N)c1C2=O | 60.9%
66 | O=S(=O)(Nc1nccs1)c1ccc(Nc2nc(-c3ccncc3)cs2)cc1 | 110%
67 | CN1C(=O)c2cc(Cl)nc3c(NC(=O)c4cccc(Cl)c4)c(Cl)c(NC(=O)c4cccc(Cl)c4)c1c23 | -88.9% (active)
68 | O=C(O)COc1ccc2c(=O)c3sc4c(=O)c5ccccc5c(=O)c4c3c(=O)c2c1 | 49.3%
69 | O=C(Nc1nc(-c2ccccc2)cs1)c1cc(-c2ccc(Br)cc2)nc2ccccc12 | 65.7%
70 | Cc1cc(Nc2nc(SCc3ccc(C(=O)Nc4ccc(F)cc4N)cc3)nn3cccc23)n[nH]1 | 23.5%
71 | O=C1NCc2ccc3c(-c4cccc(Cl)c4)c[nH]c3c21 | -3.81% (active)
72 | O=C(CN1N=C(c2ccc(F)cc2)CCC1=O)Nc1nccs1 | 110%
73 | O=C1Nc2ccc(Cl)cc2/C1=N/c1nc(-c2ccc(F)cc2)cs1 | 37%
74 | OCCNc1nc(NCCO)nc(Nc2ccc(C3=NN(c4cc(Cl)cc(Cl)c4)C(c4ccc(Cl)cc4)C3)cc2)n1 (centres undefined) | -57.8% (active)

Source: PubChem BioAssay (NCI)
